Results filed as inconclusive are left out. Activity calls are given as the source filed them. Calls come from the whole dose curve; as a rule, active = well fitted cell-killing curve with a large enough effect; inconclusive = small, poorly fitted or top-dose-only effect, or effect the other way; inactive = no such curve, though single readings can be large or run the other way.
Experiments:
[1] = Quantitative High-Throughput drug screen in 47 multiple myeloma cell lines against the NCATS MIPE library collection: OCIMY7_PLB cell viability assay (AID 1918987); note: nearly all actives have a fitted effect of over 65% in size
Summary of the method: (§1)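 Inhibition of viability over 48 h was scored by ATP content (CellTiter-Glo) in 500-cell wells. Zero and full viability were defined by media-only and DMSO-only wells.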

[2] = Quantitative High-Throughput drug screen in 47 multiple myeloma cell lines against the NCATS MIPE library collection: U266_ATCC cell viability assay (AID 1919864); note: nearly all actives have a fitted effect of over 35% in size;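 for viability (% of DMSO control): 0% = media-only wells without cells and 100% = DMSO-only wells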
Summary of the method: as §1

[3] = Quantitative High-Throughput drug screen in 47 multiple myeloma cell lines against the NCATS MIPE library collection: XG6_PLB cell viability assay (AID 1919865); note: nearly all actives have a fitted effect of over 40% in size
Summary of the method: as §1

[4] = Quantitative High-Throughput drug screen in 47 multiple myeloma cell lines against the NCATS MIPE library collection: VP6_DJ cell viability assay (AID 1919867); note: nearly all actives have a fitted effect of over 40% in size
Summary of the method: as §1

[5] = Quantitative High-Throughput drug screen in 47 multiple myeloma cell lines against the NCATS MIPE library collection: PE2_PLB cell viability assay (AID 1919869); note: nearly all actives have a fitted effect of over 35% in size
Summary of the method: as §1

[6] = Quantitative High-Throughput drug screen in 47 multiple myeloma cell lines against the NCATS MIPE library collection: OCIMY5_PLB cell viability assay (AID 1918988); note: nearly all actives have a fitted effect of over 65% in size
Summary of the method: as §1

[7] = Quantitative High-Throughput drug screen in 47 multiple myeloma cell lines against the NCATS MIPE library collection: OPM1_PLB cell viability assay (AID 1918989); note: nearly all actives have a fitted effect of over 40% in size
Summary of the method: as §1

[8] = Quantitative High-Throughput drug screen in 47 multiple myeloma cell lines against the NCATS MIPE library collection: SKMM1_PLB cell viability assay (AID 1919863); conditions: SKMM1 myeloma viability, CellTiter-Glo ATP, 48 h; viability: active compounds read low; note: nearly all actives have a fitted effect of over 35% in size
Summary of the method: as §1

[9] = Quantitative High-Throughput drug screen in 47 multiple myeloma cell lines against the NCATS MIPE library collection: XG1_PLB cell viability assay (AID 1919866); note: nearly all actives have a fitted effect of over 35% in size
Summary of the method: as §1

[10] = Quantitative High-Throughput drug screen in 47 multiple myeloma cell lines against the NCATS MIPE library collection: UTMC2_PLB cell viability assay (AID 1919868); conditions: CellTiter-Glo ATP luminescence, 48 h; viability (% of DMSO control): at 45.8 µM (top of the series); note: nearly all actives have a fitted effect of over 55% in size;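 for viability (% of DMSO control): 100% = DMSO-only wells and 0% = media-only wells without cells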
Summary of the method: as §1
Potency is the fitted concentration of half-maximal effect.

Nc1nc2ccc(OC(F)(F)F)cc2s1
active: Potency [4] 18.7 µM
inactive: Potency [1] | Potency [2] | Potency [3] | Potency [5]

CS(=O)(=O)Oc1ccc2c(NC(N)=O)c(C(=O)c3ccc(Cl)cc3Cl)oc2c1
active: Potency [7] 20.9 µM | Potency [2] 11.8 µM | Potency [3] 16.6 µM | Potency [9] 20.9 µM | Potency [4] 9.35 µM | Potency [10] 16.6 µM | Potency [5] 23.5 µM
inactive: Potency [6] | viability [8] 128%

CCCCCCCc1ccc(CCc2cccc(O)c2C(=O)O)cc1
active: Potency [6] 16.6 µM | Potency [7] 20.9 µM | Potency [10] 29.6 µM | Potency [5] 20.9 µM
inactive: Potency [2]

Nc1nc2c(ncn2COCCO)c(=O)[nH]1
active: Potency [9] 18.7 µM
inactive: Potency [6] | Potency [7] | Potency [2] | Potency [3] | Potency [4] | Potency [5]

N[C@@H]1CONC1=O
active: Potency [4] 20.9 µM
inactive: Potency [6] | Potency [7] | Potency [2] | Potency [3] | Potency [9] | Potency [10] | Potency [5]

CCN(CC)CCCC(C)Nc1nc(C)cc(Nc2ccc3nc(C)cc(N)c3c2)n1 (stereo not drawn)
active: Potency [1] 8.33 µM | Potency [4] 3.72 µM | Potency [5] 10.5 µM

O=c1[nH]cnc2[nH]ncc12
inactive: Potency [1] | Potency [2] | Potency [9]
active: Potency [5] 18.7 µM

Cc1c(CCOc2ccc(C(=O)O)cc2)c2cc(Cl)ccc2n1C(c1ccccc1)c1ccccc1
active: Potency [2] 11.8 µM
inactive: Potency [1] | viability [8] 110% | Potency [3] | Potency [9] | Potency [5]

O=C1[C@H](Cc2ccc(O)cc2)N2C(=O)CCN(C(=O)NCc3ccccc3)[C@H]2CN1Cc1cccc2ccccc12
active: Potency [6] 4.18 µM | Potency [7] 8.33 µM | Potency [8] 6.62 µM | Potency [3] 4.18 µM | Potency [9] 9.35 µM | Potency [5] 4.69 µM

Cc1cnc(NC(=O)C2=C(O)c3ccccc3S(=O)(=O)N2C)s1
inactive: Potency [6] | Potency [7]

CCC(C)(C)C(=O)O[C@H]1C[C@@H](C)C=C2C=C[C@H](C)[C@H](CC[C@@H]3C[C@@H](O)CC(=O)O3)[C@H]21
active: Potency [6] 18.7 µM | Potency [7] 8.33 µM | Potency [3] 18.7 µM | Potency [9] 9.35 µM | Potency [4] 16.6 µM | Potency [10] 14.8 µM

COc1ccc(-c2ccc3c(N4CCOCC4)nc(N4C[C@@H](C)O[C@@H](C)C4)nc3n2)cc1CO
active: Potency [6] 1.48 µM | Potency [7] 0.935 µM | Potency [8] 1.66 µM | Potency [2] 0.332 µM | Potency [3] 0.59 µM | Potency [9] 0.187 µM | Potency [4] 0.296 µM | Potency [10] 0.526 µM | Potency [5] 0.833 µM

CCN(c1ccccc1)c1cc(NC)[n+](C)c(C)n1
inactive: Potency [7] | Potency [3] | Potency [9] | Potency [4] | Potency [10] | Potency [5]
active: Potency [6] 20.9 µM

CC(C)(C)OC(=O)CN(Cc1ccc(Cl)cc1)Cc1ccc([N+](=O)[O-])s1
active: Potency [6] 18.7 µM

CCC(=O)N[C@H]1CC[C@H](C(=O)N(C)c2ccc(-c3nc4ccccc4o3)cc2)C1
inactive: viability [8] 132%
active: Potency [1] 8.33 µM | Potency [3] 8.33 µM | Potency [9] 6.62 µM | Potency [4] 14.8 µM | Potency [5] 13.2 µM

CCOc1cc(C(=O)Nc2ccc(Cl)c(-c3nc4ccccc4[nH]3)c2)cc(OCC)c1OCC
active: Potency [1] 0.418 µM | Potency [5] 8.33 µM
inactive: Potency [10]

Cc1cc(Nc2nc(N[C@@H](C)c3ncc(F)cn3)ncc2Cl)n[nH]1
active: Potency [6] 7.43 µM | Potency [7] 18.7 µM | Potency [2] 9.35 µM | Potency [3] 2.96 µM | Potency [9] 2.64 µM | Potency [4] 6.62 µM | Potency [10] 6.62 µM | Potency [5] 10.5 µM

Oc1cccc(-c2nc(N3CCOCC3)c3oc4ncccc4c3n2)c1
active: Potency [6] 0.382 µM | Potency [7] 0.0855 µM | Potency [2] 0.054 µM | Potency [3] 0.136 µM | Potency [10] 0.0382 µM | Potency [5] 0.0855 µM

COc1ccc(COc2cc3oc(=O)c4cc(C(C)O)ccc4c3cc2OC)cc1 (stereo not drawn)
active: Potency [6] 20.9 µM | Potency [7] 18.7 µM | Potency [2] 13.2 µM | Potency [9] 13.2 µM | Potency [4] 14.8 µM | Potency [10] 20.9 µM | Potency [5] 14.8 µM

CC(C[N+](C)(C)C)OC(N)=O (stereo not drawn)
active: Potency [6] 16.6 µM
inactive: Potency [7] | Potency [2] | Potency [5]

CNC[C@H](O)c1cccc(O)c1
active: Potency [6] 0.332 µM | Potency [4] 1.32 µM | Potency [10] 0.0021 µM
inactive: Potency [7] | Potency [3] | Potency [9] | Potency [5]

COc1cc(Oc2ccnc3cc(OC)c(OC)cc23)ccc1NC(=O)NC(C)c1nccs1 (stereo not drawn)
active: Potency [6] 16.6 µM | Potency [7] 20.9 µM | Potency [5] 23.5 µM
inactive: Potency [2] | Potency [10]

Cc1oncc1C(=O)Nc1ccc(C(F)(F)F)cc1
active: Potency [3] 4.69 µM | Potency [9] 16.6 µM
inactive: Potency [1] | viability [8] 115% | Potency [10] | Potency [5]

C1COC(NC(C2CC2)C2CC2)=N1
active: Potency [7] 16.6 µM
inactive: Potency [6]

OC(CCN1CCCCC1)(c1ccccc1)C1CC2C=CC1C2 (stereo not drawn)
inactive: Potency [6] | Potency [7] | Potency [2] | Potency [3] | Potency [9] | Potency [4] | Potency [5]

COc1cc2nccc(Oc3ccc(NC(=O)NC4CC4)c(Cl)c3)c2cc1C(N)=O
active: Potency [6] 3.32 µM | Potency [7] 16.6 µM | Potency [2] 7.43 µM | Potency [3] 3.32 µM | Potency [9] 18.7 µM | Potency [10] 2.64 µM | Potency [5] 18.7 µM

C[C@@H]1CN(Cc2ccc(F)cc2)[C@@H](C)CN1C(=O)c1cc2c(C(=O)C(=O)N(C)C)cn(C)c2cc1Cl
active: Potency [1] 14.8 µM | Potency [7] 29.6 µM | Potency [9] 18.7 µM | Potency [4] 14.8 µM | Potency [5] 16.6 µM

Oc1ccc(C2CNCCc3c2cc(O)c(O)c3Cl)cc1 (stereo not drawn)
inactive: Potency [7] | viability [8] 103% | Potency [2] | Potency [9] | Potency [5]
active: Potency [6] 16.6 µM

O=C(c1cc(Cc2n[nH]c(=O)c3ccccc23)ccc1F)N1CCN(C(=O)C2CC2)CC1
inactive: Potency [7]
active: Potency [1] 2.64 µM | Potency [3] 13.2 µM | Potency [10] 10.5 µM | Potency [5] 18.7 µM

CCOc1ccn(-c2ccc(F)cc2)c(=O)c1C(=O)Nc1ccc(Oc2ccnc(N)c2Cl)c(F)c1
active: Potency [6] 8.33 µM | Potency [3] 11.8 µM | Potency [9] 3.32 µM | Potency [10] 13.2 µM | Potency [5] 13.2 µM

O=NN(CCCl)C(=O)NCCCl
inactive: Potency [7] | viability [8] 118% | Potency [3] | Potency [9] | Potency [4] | Potency [5]

CCCCNc1cc(C(=O)O)cc(S(N)(=O)=O)c1Oc1ccccc1
inactive: Potency [7] | viability [8] 158% | Potency [9] | Potency [4] | Potency [5]

N#Cc1ccc(C(c2ccc(C#N)cc2)n2cncn2)cc1
active: Potency [7] 16.6 µM | Potency [8] 6.62 µM | Potency [2] 16.6 µM | Potency [4] 16.6 µM
inactive: Potency [5]

C[C@H](NC(=O)Cc1cc(F)cc(F)c1)C(=O)N[C@@H]1C(=O)N(C)c2ccccc2-c2ccccc21
active: Potency [6] 16.6 µM | Potency [2] 16.6 µM | Potency [3] 4.69 µM | Potency [5] 5.9 µM
inactive: Potency [4]

NCCc1ccc(O)c(O)c1
active: Potency [6] 20.9 µM | Potency [2] 23.5 µM | Potency [4] 23.5 µM

NCCCC(N)(C(=O)O)C(F)F (stereo not drawn)
inactive: viability [8] 97% | Potency [9] | Potency [5]
active: Potency [6] 0.332 µM

NC(=O)c1ccc(-c2nc(-c3ccc4c(c3)OCCO4)c(-c3ccccn3)[nH]2)cc1
active: Potency [6] 18.7 µM | Potency [3] 8.33 µM | Potency [4] 23.5 µM
inactive: Potency [10]

C[C@]12CC[C@H](O)CC1=CC[C@@H]1[C@H]2CC[C@]2(C)C(c3cccnc3)=CC[C@H]12
active: Potency [3] 3.23 µM | Potency [9] 3.23 µM | Potency [4] 8.12 µM
inactive: Potency [6] | Potency [2] | Potency [5]

CNCc1ccc(-c2[nH]c3cc(F)cc4c3c2CCNC4=O)cc1
inactive: Potency [6] | Potency [7] | Potency [5]

CCCc1nn(C)c2c(=O)[nH]c(-c3cc(S(=O)(=O)N4CCN(C)CC4)ccc3OCC)nc12
active: Potency [6] 7.43 µM | Potency [2] 20.9 µM

Cc1[nH]c(=O)c(C#N)cc1-c1ccncc1
inactive: viability [8] 106%
active: Potency [7] 16.6 µM | Potency [3] 5.9 µM | Potency [5] 11.8 µM

Cn1cc(-c2ccc3nnc(C(F)(F)c4ccc5ncccc5c4)n3n2)cn1
active: Potency [6] 16.6 µM
inactive: Potency [10] | Potency [5]

CCOC(=O)N[C@@H]1CC[C@@H]2[C@@H](C1)C[C@H]1C(=O)O[C@H](C)[C@H]1[C@@H]2C=Cc1ccc(-c2cccc(F)c2)cn1
active: Potency [6] 23.5 µM | Potency [9] 16.6 µM

CCn1cc(C(=O)O)c(=O)c2cc(F)c(N3CCNC(C)C3)c(F)c21 (stereo not drawn)
active: Potency [7] 11.8 µM
inactive: Potency [6] | Potency [3] | Potency [9] | Potency [4] | Potency [5]

O=c1[nH]c(-c2ccc(C(F)(F)F)cc2)nc2c1CSCC2
inactive: Potency [9]
active: Potency [6] 5.26 µM | Potency [2] 18.7 µM

From PubChem BioAssay (NCATS)
